Active and inactive are the calls of the source. Rule for the calls: active = hit-call score of the fitted dose curve at least 0.9, where 1 is the maximum; inactive = score below 0.9.

A word on the AC50: it is the concentration at which the activity in the assay is half-maximal.

For the experiment, the system named is rat KATP Antagonism, gene 24521. The experiment is described as follows: ERF_FR_IC_rKCNJ1: Eurofins (ERF) Potassium Ion Channel Mass Spectrometry Ligand Binding LeadHunter Assay for rat KATP Antagonism. As to the method: ERF_FR_IC_rKCNJ1 is a biochemical, single-readout assay that uses extracted gene-proteins in a cell-free assay. Measurements were taken 1 hour after chemical dosing in a 96-well plate. See KATP Rat Potassium Ion Channel Binding (Antagonist Radioligand) Assay, Cerep.ERF_FR_IC_rKCNJ1 is an assay component calculated from the ERF_FR_IC_rKCNJ1 assay. It is designed to measure radioligand binding using a type of binding reporter as detected by scintillation counting with radiometry technology.Data from the assay component ERF_FR_IC_rKCNJ1 was analyzed at the assay endpoint, ERF_FR_IC_rKCNJ1, in the positive analysis fitting direction relative to DMSO as the negative control and baseline of activity. Using a type of binding reporter, loss-of-signal activity can be used to understand changes in binding as they relate to gene KCNJ1. To generalize the intended target to other relatable targets, this assay endpoint is annotated to the ion channel intended target family, where the subfamily is voltage gated (Potassium).
Rat cells are incubated for 60 minutes at room temprature with Glibenclamide (0.07 nM) as ligand and Glibenclamide-d3 (30nM) as control inhibitor. Test Sample Requirements: Minimum for 1) Screen: 60 ul of 10 mM stock -OR- 1 mg (pre-weighed) for 10 uM final testing. 2) Dose Response: 90 ul of 10 mM stock -OR- 1 mg (pre-weighed) for a top concentration at 10 uM.
As for `O=C(/C=C/c1ccc(O)cc1)CC(=O)/C=C/c1ccc(O)cc1`, the AC50 was 880 nM (active).
